Bioassay records from PubChem.
HT1080NT lethal – kills 2HG-producing HT-1080-NT fibrosarcoma cells | HT-1080-NT fibrosarcoma viability, CellTiter-Glo ATP luminescence, 48 h | 1.6% of 360,000 active | AID 686970 | Potency, µM (titrated, usually from 46.1 µM), most hits filed as cytotoxic;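 note: NT is the 2HG producing partner of a matched IDH1 knockdown line; nearly all actives have a fitted effect of over 55% in size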
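750 cells/well, RPMI + 5% FBS; 2 h settle, compound pin-transfer, 48 h at 37 degrees C. CellTiter-Glo 10 min RT, luminescence. Normalized to DMSO and media-only wells.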
HT1080 IDH1KD tx – toxicity to HT-1080 IDH1 knockdown cells (counter line) | Potency, µM (doses to about 46.1 µM), most hits filed as cytotoxic | 2% of 360,000 active | HT-1080 IDH1 knockdown viability, ATP luminescence, 48 h
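Assay cells: HT-1080 with IDH1 knockdown, 750 per well, RPMI/5% FBS. Exposure: 48 h at 37 °C following 2 h pre-incubation. Read: CellTiter-Glo luminescence; fitted concentration-response, curve class assigned.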
IL-1B inflam inh – inflammasome signaling inhibition, IL-1 beta readout; THP-1 LPS/ATP IL-1B secretion, AlphaLISA, 16 h; hits give low values; AID 743279; activity change, % at 57.5 µM; 4.7% of 360,000 active; in the data active = activity change below about -50%; inconclusive = mostly about -30% to -49%
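Secreted IL-1B measured by AlphaLISA bead assay after 16 h compound exposure of THP-1 cells; compounds (final up to 57.5 uM) added 1 h before LPS (250 ng/mL) and ATP (1.25 mM) stimulation; lower signal means less secretion.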
TDP1 cell noCPT – qHTS for Inhibitors of human tyrosyl-DNA phosphodiesterase 1 (TDP1): qHTS in cells in absence of CPT. Potency, µM (series often up to 46.2 µM), most hits filed as inhibitors. 15% of 420,000 active. AID 686978, 2013. DT40 Tdp1-/- hTDP1 cells, no CPT, ATP luminescence, 48 h; note: nearly all actives have a fitted effect of over 55% in size
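Luminescent ATP content (CellTiter-Glo) served as the growth readout. Knockout chicken DT40 cells expressing human TDP1 were exposed to compounds without camptothecin for a minimum 48 hr at 37 °C.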
DT40 TDP1 CPT – growth inhibition of DT40 Tdp1-/-;hTDP1 cells with camptothecin (screen for TDP1 inhibitors). chicken DT40 Tdp1-/-;hTDP1 cells + 20 nM CPT, ATP luminescence, 48 h. Potency, µM (series often up to 46.2 µM), most hits filed as inhibitors. 12% of 420,000 active. AID 686979; note: nearly all actives have a fitted effect of over 55% in size
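Chicken DT40 Tdp1-/- cells stably complemented with human TDP1 were seeded at 400 cells/well in medium containing 20 nM camptothecin, exposed to pin-transferred compounds, and grown at 37 °C for at least 48 hr. Viability was read as ATP luminescence.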
Each line names hits and unclear results; the compound was inactive in the other large screens. Hits are enriched below; roughly 19% of the tested compounds scored in any of these assays. Unless noted, calls come from the whole dose curve; as a rule, active = well fitted curve in the direction sought with a large enough effect; inconclusive = small, poorly fitted or top-dose-only effect, or another doubt; inactive = no such curve, though single readings can be large; an effect the other way counts as inactive or inconclusive.

Cc1cc(Br)ccc1OCCCCN1CCC(C)CC1	IL-1B inflam inh inconclusive, TDP1 cell noCPT inconclusive, DT40 TDP1 CPT 23µM
Cc1ccc(C)c(S(=O)(=O)N2CCCOC2CNC(=O)C(=O)NC2CCCC2)c1 (stereo unspecified)	none
Cn1c(=O)n(C)c2cc(NC(=O)CSc3nnc(-c4ccccc4O)n3-c3ccccc3)ccc21	TDP1 cell noCPT inconclusive, DT40 TDP1 CPT 18µM
O=C(CSc1nc2ccccc2c(=O)[nH]1)Nc1ccc([N+](=O)[O-])cc1	HT1080NT lethal inconclusive, HT1080 IDH1KD tx 9.2µM, TDP1 cell noCPT inconclusive, DT40 TDP1 CPT inconclusive
Cc1ccc(Cc2c(-c3cccc(Br)c3)nc3c(Cl)cc(C(F)(F)F)cn23)cc1	TDP1 cell noCPT 16µM
NC(=O)OC[C@@H]1[C@H](NC(=O)/C(=N\OCC(=O)O)c2csc(N)n2)C(=O)N1S(=O)(=O)O	none (no result: HT1080NT lethal, HT1080 IDH1KD tx, IL-1B inflam inh)
CN1CCN(C2=Nc3c(Cl)cc(Cl)c4cccc2c34)CC1	IL-1B inflam inh -53, TDP1 cell noCPT 21µM, DT40 TDP1 CPT inconclusive
NC(=O)c1ccc(SCC(=O)OCC(=O)NCc2cccs2)c([N+](=O)[O-])c1	none
O=[N+]([O-])c1ccc2[nH]c(=S)sc2c1	HT1080NT lethal inconclusive, TDP1 cell noCPT 21µM, DT40 TDP1 CPT 23µM
CCC(c1nnc(SCC(=O)Nc2nnc(-c3ccccc3)o2)n1Cc1ccccc1)N(C)C (stereo unspecified)	none
O=S(=O)(Nc1ccc(-c2cn3c(n2)SCC3)cc1)c1cc(F)ccc1F	TDP1 cell noCPT inconclusive
Cc1ccccc1CN1CCN(C(=O)c2cc(-c3ccncc3)nc3ccccc23)CC1	TDP1 cell noCPT 12µM, DT40 TDP1 CPT 21µM
Cc1ccc(-c2nc(CSc3nnc(C)n4c3cc3occc34)c(C)o2)cc1	TDP1 cell noCPT inconclusive (no result: HT1080NT lethal, HT1080 IDH1KD tx, IL-1B inflam inh)
O=c1nc2scc(-c3ccccc3)n2c2ccccc12	none
COc1cc(/C=N/NC(N)=S)ccc1OCC(=O)N1CCOCC1	none
CCOC(=O)c1cc(-c2ccccc2C)nn1CC1CC(c2cccnc2)=NO1 (stereo unspecified)	TDP1 cell noCPT inconclusive, DT40 TDP1 CPT inconclusive
C=CCN1C(=O)c2ccccc2Sc2ccc(C(=O)NCCC)cc21	TDP1 cell noCPT inconclusive, DT40 TDP1 CPT inconclusive
Brc1c(OCCOCCn2cncn2)ccc2ccccc12	TDP1 cell noCPT 26µM, DT40 TDP1 CPT inconclusive
c1ccc2[nH]c(CSc3ncnc4c3oc3ccccc34)nc2c1	TDP1 cell noCPT inconclusive, DT40 TDP1 CPT inconclusive
Cc1ccc(CNC(=O)c2cc3c(C)nc4ccccc4c3o2)cc1	TDP1 cell noCPT 7.3µM, DT40 TDP1 CPT 9.2µM
COc1cc(/C=N/NC(=O)COc2ccc([N+](=O)[O-])cc2)ccc1OCC(=O)N1CCOCC1	TDP1 cell noCPT 16µM
OC[C@@H]1[C@@H](c2ccccc2)C(c2ccccc2)=NN1c1ccccc1	TDP1 cell noCPT 16µM, DT40 TDP1 CPT inconclusive
Cc1ccc(Nc2nc(N/N=C\c3ccc4c(c3)OCO4)nc(N3CCOCC3)n2)cc1	HT1080NT lethal inconclusive, HT1080 IDH1KD tx 26µM, TDP1 cell noCPT 9.2µM, DT40 TDP1 CPT 8.2µM
CSc1ccccc1NC(=O)C1CCN(S(C)(=O)=O)CC1	none
COc1ccc(-c2nn3c(-c4ccc(C)cc4)nnc3c3ccccc23)cc1	none (no result: HT1080NT lethal, HT1080 IDH1KD tx, IL-1B inflam inh)
Cc1ccccc1-n1ncc2c1CC(C)(C)CC2NC(=O)CCC(F)(F)F (stereo unspecified)	TDP1 cell noCPT inconclusive
Cc1ccc(S(=O)(=O)c2c(COC(=O)c3ccc(Cl)cc3)c(-c3ccccc3)nn2C)cc1	TDP1 cell noCPT inconclusive, DT40 TDP1 CPT 16µM
CCOc1ccc(N(Cc2ccc(OC)c(OC)c2)C(=O)c2ccco2)cc1	TDP1 cell noCPT 18.4µM, DT40 TDP1 CPT inconclusive
